An excerpt weighted towards active compounds, which were near 8.5% of everything screened.
NPSR antagonist – qHTS Assay for Antagonists of the Neuropeptide S Receptor: cAMP Signal Transduction | hit rate 1% among 220,000 | CHO-NPSR cells, cAMP TR-FRET, antagonist mode | Potency, µM (doses to about 38.3 µM), for inactives: at the top dose activity change, negative = inhibition, usual class: inhibitors | AID 1461, 2008; note: potency is the fitted concentration of half-maximal effect; nearly all actives have a fitted effect of over 50% in size
Coupling enz – qHTS Assay for Inhibitors of Fructose-1,6-bisphosphate Aldolase from Giardia Lamblia: Coupling assay counterscreen; coupling enzyme system counterscreen, AmpLite Red fluorescence; activity change, negative = inhibition, % at 58.2 µM, hits read low; hit rate 0.67% among 290,000; AID 2472, 2010; in the data active = activity change below about -30%
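Compounds tested against the coupling enzymes alone at 57.5 uM final; readout was AmpLite Red fluorescence (525/598 nm) after 20 min at RT.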
Sfp PPTase inh – qHTS Assay for Inhibitors of Bacillus subtilis Sfp phosphopantetheinyl transferase (PPTase); Biochemical Sfp PPTase activity, qHTS; Potency, µM, inactives show largest response in the series, negative = inhibition, hits mostly inhibitors; hit rate 3.5% among 310,000;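 note: the enzyme is Sfp with the accession as filed and its product quenches rhodamine fluorescence; potency is the fitted concentration of half-maximal effect; 0% = enzyme reaction without inhibitor and -100% = no enzyme wells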
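Step 1, compound plus 15 nM Sfp-PPTase, 15 min, room temperature. Step 2, add rhodamine-CoA (5 uM) and BHQ-2-YbbR (12.5 uM). Step 3, read 525/598 nm fluorescence at 0 and 30 min.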
ALDH1A1 inh – qHTS Assay for Inhibitors of Aldehyde Dehydrogenase 1 (ALDH1A1) | Aldehyde dehydrogenase 1A1 (Homo sapiens), P00352 | Purified ALDH1A1, NADH fluorescence, propionaldehyde substrate | Potency, µM (top dose mostly 75.3 µM), inactives show at the highest dose activity, negative = inhibition, usual class: inhibitors | hit rate 7.3% among 220,000; active = well fitted inhibition curve with a large enough effect, not every such curve was filed as active; inconclusive = small, poorly fitted or top-dose-only effect, or another doubt; inactive = no such curve, though single readings can be large or run the other way;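 note: potency is the fitted concentration of half-maximal effect; plate controls were no enzyme wells and a reference inhibitor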
GoLoco inh red – qHTS Assay for Inhibitors of RGS12 GoLoco Motif Activity (Red Fluorophore); Gai1:RGS12 GoLoco peptide FP, rhodamine, 10 min; Potency, µM (top dose mostly 61.6 µM), without a hit: at the top dose activity, negative = inhibition, most hits filed as inhibitors; AID 880, 2007; hit rate 0.44% among 230,000; active = well fitted inhibition curve with a large enough effect, not every such curve was filed as active; inactive = no such curve, though single readings can be large or run the other way; note: potency is the fitted concentration of half-maximal effect; nearly all actives have a fitted effect of over 30% in size
Target sequence (P63096 whole entry, looked up): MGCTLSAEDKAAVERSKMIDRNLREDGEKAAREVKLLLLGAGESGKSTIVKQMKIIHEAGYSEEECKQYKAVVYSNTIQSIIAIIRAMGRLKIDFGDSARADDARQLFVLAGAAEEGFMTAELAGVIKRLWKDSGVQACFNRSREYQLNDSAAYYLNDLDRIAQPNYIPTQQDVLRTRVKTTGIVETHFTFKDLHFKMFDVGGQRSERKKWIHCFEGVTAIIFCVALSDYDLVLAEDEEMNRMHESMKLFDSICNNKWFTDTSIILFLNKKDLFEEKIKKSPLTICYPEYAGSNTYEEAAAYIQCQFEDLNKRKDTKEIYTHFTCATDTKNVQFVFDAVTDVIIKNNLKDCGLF
KDM4E inh – qHTS Assay for Inhibitors of Human Jumonji Domain Containing 2E (JMJD2E). Potency, µM (top dose mostly 57.1 µM), for the others: at the highest dose activity change, negative = inhibition, usual class: inhibitors. hit rate 1.6% among 230,000. Lysine-specific demethylase 4E (Homo sapiens), B2RXH2. JMJD2E catalytic domain, FDH-coupled NADH fluorescence (FDH is formaldehyde dehydrogenase);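 note: potency is the fitted concentration of half-maximal effect; 0% = wells with enzyme and -100% = buffer wells without enzyme; nearly all actives have a fitted effect of over 50% in size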
Target sequence (B2RXH2 1-337 limits assumed): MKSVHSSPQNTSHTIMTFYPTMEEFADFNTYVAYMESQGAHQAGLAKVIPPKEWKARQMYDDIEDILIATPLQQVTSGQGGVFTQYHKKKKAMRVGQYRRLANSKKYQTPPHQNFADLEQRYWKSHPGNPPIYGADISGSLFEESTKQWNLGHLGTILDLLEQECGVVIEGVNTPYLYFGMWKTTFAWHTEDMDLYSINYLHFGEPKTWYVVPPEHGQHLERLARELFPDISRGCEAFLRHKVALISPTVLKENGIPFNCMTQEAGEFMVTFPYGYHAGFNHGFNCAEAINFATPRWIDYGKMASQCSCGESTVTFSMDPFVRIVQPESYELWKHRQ
* hit, by the source's call; ? = inconclusive; / = no result given; [ ] = dose if it differs, or a comment. Unless noted, calls come from the whole dose curve; as a rule, active = well fitted curve in the direction sought with a large enough effect; inconclusive = small, poorly fitted or top-dose-only effect, or another doubt; inactive = no such curve, though single readings can be large; an effect the other way counts as inactive or inconclusive. Unless noted, % is set by controls: 0 for no effect and ±100 for the full control effect.

SMILES | NPSR antagonist | Coupling enz | Sfp PPTase inh | ALDH1A1 inh | GoLoco inh red | KDM4E inh
COc1cc(/C=N/Nc2nc(C)cc(C)n2)ccc1OC(=O)c1ccco1 | -19% | 0 | 4% | -1% | 6% | -9%
CN(C)S(=O)(=O)c1ccc(/C(O)=C2/C(=O)C(=O)N(Cc3cccnc3)C2c2ccncc2)cc1 (stereo not drawn) | 4%[46.1 µM] | 7 | -19% | 14µM* | -10% | -28%
COc1ccc2cc(C#N)c(N3CCOCC3)nc2c1 | / | 0 | 0% | / | / | /
O=C(COC(=O)C1C2CC3OC(=O)C1C3C2)Nc1ccc(Br)cc1 (stereo not drawn) | / | -3 | ? | / | / | /
O=C(O)Cc1sc(Nc2ccccc2)nc1-c1cccs1 | -19% | 7 | 50µM* | / | 79% | -4%
COCCNC(=O)c1ccc(Cc2nc3ccccc3[nH]2)cc1 | / | / | / | 15% | / | /
CCCN1C(=O)/C(=c2\s/c(=C3\C=Cc4ccccc4N3CC)c(=O)n2-c2ccccc2)SC1=S | 14% | 0 | 10% | -28% | 11% | -1%
CCn1c(SCC(=O)Nc2ccc3c(c2)OCCO3)nnc1-c1ccco1 | -10%[46.1 µM] | -11 | 10% | ? | -3% | 0%
Cc1nn(Cc2ccc(Cl)cc2)c(C)c1NC(=O)CSc1nc2c(c(C(F)(F)F)n1)CCc1ccccc1-2 | 13%[46.1 µM] | 2 | 35µM* | 9% | 14% | 7%
Cc1ccc(CN/C=C/C(=O)c2ccc(Br)cc2)cc1 | -18%[46.1 µM] | 1 | -7% | 16µM* | -3% | -20%
O=C1C=C(N(CCO)Cc2ccccc2)c2ccccc2C1=O | ? | -75* | 2% | ? | 10% | 7%
O=S(=O)(O)[C@@H](CO)c1ccccc1 (tested in a mixture with another compound) | / | / | / | -8%[13.5 µM] | 4%[14.2 µM] | /
O=C(O)CC(Cc1ccc(Cl)cc1)C(=O)NCc1ccccc1 (stereo not drawn) | -2%[46.1 µM] | 8 | 16% | 0% | 3% | 1%
O=C(O)c1ccc(N=Nc2c(O)[nH]c3ccc(Br)cc23)cc1 | / | 0 | 10µM* | / | / | /
CCN(CC)C(=O)CN(c1ccc(C)cc1)S(=O)(=O)c1ccc(SC)cc1 | -20%[46.1 µM] | 0 | 2% | 14µM* | 0% | 1%
CS(=O)(=O)Nc1ccc(C(=O)Nc2ccc(S(=O)(=O)N3CCCC3)cc2)cc1 | 2% | 1 | 3% | 25µM* | 2% | -27%
O=C(CSc1nc2[nH]ncc2c(=O)n1-c1ccccc1)c1ccc2c(c1)OCCO2 | ? | 3 | -15% | 0.32µM* | 7% | -1%
CCN(CC)CC(O)CN1c2ccccc2Sc2ccccc21 (stereo not drawn) | / | 0 | 0% | / | / | /
CCOc1ccc(-c2nn[nH]n2)cc1 | -17%[46.1 µM] | 8 | 2% | 18% | -9% | -2%
CSCC[C@H](NC(=O)[C@H](Cc1c[nH]c2ccccc12)NC(=O)CCNC(=O)OC(C)(C)C)C(=O)N[C@@H](CC(=O)O)C(=O)N[C@@H](Cc1ccccc1)C(N)=O | / | 1 | -9% | / | / | /
CCN=C1NN=C(c2ccc(C)cc2)CS1 | -10%[46.1 µM] | / | ? | 25µM* | -3% | -8%
CCOC(=O)c1cc2oc(C)cc2n1CC(=O)OC1CCCCC1 | 2%[46.1 µM] | -2 | 79µM* | ? | -5% | -22%
N#CC1=C(N)Oc2cc(N)ccc2C1c1cc(Br)cs1 (stereo not drawn) | / | 0 | 14% | / | / | /
CC(=O)N/N=C/c1cc(C(C)(C)C)cc(/C=N/NC(C)=O)c1O | -7% | -2 | 14% | 52% | 14% | 22µM*
O=S(=O)(NCCCCCNS(=O)(=O)c1ccccc1)c1ccccc1 | -14%[46.1 µM] | 2 | -18% | 0.56µM* | -7% | ?
SMILES | NPSR antagonist | Coupling enz | Sfp PPTase inh | ALDH1A1 inh | GoLoco inh red | KDM4E inh
CCC(C)(C)n1nnnc1CN1CCC(c2nc3ccc(C)cc3[nH]2)CC1 | -13%[46.1 µM] | 2 | 24% | 10µM* | 5% | 3%
Cc1ccc(-n2c(=S)[nH]c3sc4c(c3c2=O)CCC4)cc1 | 7.9µM* | 6 | -29% | ? | 7% | 2%
O=C(NCCOc1ccc(F)cc1)C1CCC(=O)N(CC2CCCCC2)C1 (stereo not drawn) | / | 0 | 7% | / | / | /
CCOc1ccc(CN(C)C(=O)CCl)cc1 | -14% | 1 | 7% | 0.05µM* | 1% | ?
COc1ccc(/C=N/Nc2cc(C)nc3ccccc23)cc1 | / | -2 | 28µM* | / | / | /
O=C(c1ccco1)N1CCN(S(=O)(=O)c2ccc(Br)s2)CC1 | -7%[46.1 µM] | 9 | ? | 8.9µM* | -2% | -7%
Cc1ccc(C(O)(C(=O)NN(C(=O)c2ccccc2)c2ccccc2)c2ccc(C)cc2)cc1 | -29% | 0 | 22% | 4% | -11% | -2%
O=C(N/N=C/C1C(c2ccccc2)C1(Cl)Cl)c1cccc(Br)c1 (stereo not drawn) | -17%[46.1 µM] | 3 | -2% | 11µM* | -1% | -17%
CCOC(=O)C1=C(Cc2ccc(Cl)cc2)C(=O)c2ccccc2C1=O | ? | -37* | 3.5µM* | ? | -20% | ?
CNC(=S)Nc1cccc(S(=O)(=O)NC2=NCCC2)c1 | 23% | 3 | -22% | -9% | 5% | -5%
CC(C)C[C@H](NC(=O)[C@@H]1Cc2ccccc2CN1C(=O)OC(C)(C)C)C(=O)NCC1CCC(C(=O)O)CC1 (stereo partly drawn) | -3% | 1 | 29% | / | 17% | 25µM*
O=C(c1ccc(-c2ccccc2)cc1)N1CCN(Cc2ccccn2)CC1 | -10%[46.1 µM] | 2 | 10% | ? | / | ?
O=C(CSc1ncnc2ccccc12)NCc1ccco1 | 16%[46.1 µM] | 0 | 1% | 22% | -6% | 2%
Cc1ccc(N=C2CSC(=O)N2)cc1 | 12% | 1 | 12% | 6% | 58% | -1%
O=C(Nc1ccc2ccccc2c1)c1ccc2[nH]c(=O)c(=O)[nH]c2c1 | / | -17 | 7% | / | / | /
CSC1(SC2=NCCN2)SC2(NCCN2)S1 | / | / | / | 0.089µM* | -17%[14.2 µM] | /
Cc1ccc(NC(=O)c2cc(S(=O)(=O)NCCC3=CCCCC3)ccc2F)cc1 | -18%[46.1 µM] | 1 | 21% | 22µM* | 6% | -5%
N#Cc1c(Nc2ccc(F)cc2)sc(C(=O)c2ccccc2)c1N | -16% | 7 | -6% | ? | 4% | -4%

High-throughput results (PubChem BioAssay)
